Experimental findings from PubChem BioAssay are described below.

Structures are written as SMILES. The source made the active and inactive calls.

A short description of assay [1]: small molecules captured by biotinylated probe aFSTL3 – biochemical, small-molecule microarray, fluorescence 635/667, stem cell growth factor project, primary screen (AID 1064).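 Note: measures binding of the biotinylated anti-FSTL3 antibody to printed compounds.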 Particulars: higher = more signal.
Assay [2] in a line: binders from COS7 lysate, DM2A8 probe, primary screen, torsin A project, cell lysate, small-molecule microarray, fluorescence 635/667 (AID 1065). Particulars: higher = more signal, COS7 lysate expressing mutant human TOR1A.
Assay [3] can be described thus: small molecules captured by biotinylated probe aFGF2 – biochemical, small-molecule microarray, fluorescence 635/667, stem cell growth factor project, primary screen (AID 1067).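 Note: measures binding of biotinylated aFGF2 protein to printed compounds on slides; z-score merges feature fluorescence and signal-to-noise across triplicate slides.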 Particulars: higher = more signal.
A short description of assay [4]: small molecules captured by biotinylated probe aFGF10 – biochemical, small-molecule microarray, fluorescence 635/667, stem cell growth factor project, primary screen (AID 1071).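 Note: score merges 667 nm spot intensity and signal to noise from triplicate slides.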 Particulars: higher = more signal.
For assay [5], the target named is Neurogenic locus notch homolog protein 2 (Homo sapiens) (UniProt Q04721). In words: small molecules binding Notch2 protein – biochemical, small-molecule microarray, 635 nm fluorescence, stem cell growth factors, primary screen (AID 1073). Particulars: higher = more signal.
Assay [6] addresses Pro-neuregulin-1, membrane-bound isoform (Homo sapiens) (UniProt Q02297). In words: small molecules binding neuregulin-1 protein – biochemical, small-molecule microarray, fluorescence 635/667, psychiatric disease protein project, primary screen (AID 1075).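 Note: score combines 667 nm spot fluorescence with signal to noise.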 Particulars: NRG1 binding, 635 nm fluorescence, higher = more signal.
Assay [7] relates to Neuregulin-1 EGF-like domain. Put plainly: small molecules binding NRG1 EGF domain – biochemical, small-molecule microarray, 635 nm fluorescence, primary screen (AID 1081).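 Note: binding of the protein to compounds printed on small-molecule microarray slides.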 Particulars: higher = more signal.
A short description of assay [8]: FRG1 expression reporter modulators in myotubes – cell-based, C2C12 myotubes, firefly/Renilla luciferase, luminescence, FRG1 inhibition for FSHD, primary screen (AID 1084). Particulars: FRG1 promoter luciferase, higher = more signal, called active from +8 up or from −8 down.
Assay [9] is described as follows: small molecules captured by biotinylated probe aFST – biochemical, small-molecule microarray, fluorescence 635/667, stem cell growth factor project, primary screen (AID 1086).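 Note: score merges 667 nm fluorescence with signal-to-noise of each printed compound spot.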 Particulars: higher = more signal.
The nature of assay [10]: binders of probe aHhip on microarray, primary screen, stem cell growth factor project, biochemical, small-molecule microarray, fluorescence 635/667 (AID 1087).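 Note: score merges spot fluorescence at 667nm with spot signal to noise ratio.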 Particulars: higher = more signal.
Assay [11] deals with PRMT1 (protein arginine N-methyltransferase 1). Put plainly: small molecules binding arginine methyltransferase PRMT1 – biochemical, small-molecule microarray, 635 nm fluorescence, primary screen (AID 1088).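 Note: binding of Prmt1 protein to compounds spotted on small-molecule microarray slides.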 Particulars: higher = more signal.
A short description of assay [12]: growth effects on S. cerevisiae YJM789 – YJM789 clinical isolate, OD600, 24 h, basal, primary screen (AID 1089).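 Note: growth of clinical yeast isolate S. cerevisiae YJM 789 seeded 1000 cells per well; test concentration not given here.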 Particulars: higher = more signal, called active from +8 up or from −8 down.
Assay [13] in a line: S. pombe growth modifiers, basal conditions – strain 972, OD600, 24 h, no modulator, primary screen (AID 1090).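 Note: basal condition with compound alone and no growth modifier present; test concentration not given here.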 Particulars: S. pombe 972 growth, higher = more signal, called active from +8 up or from −8 down.
The nature of assay [14]: budding yeast growth modifiers under rapamycin – strain BY4716, OD600, 96 h, primary screen (AID 1091). Note: test concentration not given here. Particulars: S. cerevisiae BY4716 + rapamycin, higher = more signal, called active from +8 up or from −8 down.
The target of assay [15] is Torsin-1A-interacting protein 2 (Homo sapiens) (UniProt Q8NFQ8). In words: small molecules binding lysate-expressed LULL1 – cell lysate, human LULL1 lysate, 635/667 nm fluorescence, primary screen (AID 1092).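 Note: probe is lysate of COS7 cells overexpressing human LULL1; score merges per-feature 667 nm fluorescence with signal-to-noise.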 Particulars: small-molecule microarray, hLULL1 lysate binding, 635 nm fluorescence; higher = more signal.
The nature of assay [16]: optical density change of DRC41 E. coli – strain DRC41, OD650, 24 h, E. coli filamentation project, primary screen (AID 1093).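 Note: MC1000 strain lacking acrAB efflux and sulA so SOS filamentation is blocked; test concentration not given here.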 Particulars: E. coli DRC41 growth, higher = more signal, called active from +8 up or from −8 down.
Assay [17] is described as follows: probe aLefty2 binding to arrayed compounds – biochemical, biotinylated probe, 635/667 nm fluorescence, primary screen (AID 1094).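 Note: score merges spot fluorescence near 667 nm with spot signal-to-noise ratio.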 Particulars: small-molecule microarray, higher = more signal.
The test system of assay [18] is Noggin (protein binding on small-molecule microarray). In words: small molecules binding Noggin protein – biochemical, 635/667 nm fluorescence, primary screen (AID 1095).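 Note: score merges 667 nm feature fluorescence with signal to noise over triplicate slides.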 Particulars: 635 nm fluorescence, higher = more signal.
Assay [19] deals with Neurogenic locus notch homolog protein 3 (Homo sapiens) (UniProt Q9UM47). Put plainly: small molecules binding NOTCH3 protein – biochemical, 635/667 nm fluorescence, primary screen (AID 1096). Particulars: small-molecule microarray, 635 nm fluorescence, higher = more signal.
The nature of assay [20]: probe aEGFR binding to arrayed compounds – biochemical, biotinylated probe, 635/667 nm fluorescence, primary screen (AID 1097).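 Note: probe is a biotinylated anti-EGFR antibody binding compounds printed on slides; score combines fluorescence near 667 nm and signal to noise of each spot.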 Particulars: small-molecule microarray, higher = more signal.

Chain of Neurogenic locus notch homolog protein 3 (Homo sapiens) (Q9UM47 whole entry, looked up): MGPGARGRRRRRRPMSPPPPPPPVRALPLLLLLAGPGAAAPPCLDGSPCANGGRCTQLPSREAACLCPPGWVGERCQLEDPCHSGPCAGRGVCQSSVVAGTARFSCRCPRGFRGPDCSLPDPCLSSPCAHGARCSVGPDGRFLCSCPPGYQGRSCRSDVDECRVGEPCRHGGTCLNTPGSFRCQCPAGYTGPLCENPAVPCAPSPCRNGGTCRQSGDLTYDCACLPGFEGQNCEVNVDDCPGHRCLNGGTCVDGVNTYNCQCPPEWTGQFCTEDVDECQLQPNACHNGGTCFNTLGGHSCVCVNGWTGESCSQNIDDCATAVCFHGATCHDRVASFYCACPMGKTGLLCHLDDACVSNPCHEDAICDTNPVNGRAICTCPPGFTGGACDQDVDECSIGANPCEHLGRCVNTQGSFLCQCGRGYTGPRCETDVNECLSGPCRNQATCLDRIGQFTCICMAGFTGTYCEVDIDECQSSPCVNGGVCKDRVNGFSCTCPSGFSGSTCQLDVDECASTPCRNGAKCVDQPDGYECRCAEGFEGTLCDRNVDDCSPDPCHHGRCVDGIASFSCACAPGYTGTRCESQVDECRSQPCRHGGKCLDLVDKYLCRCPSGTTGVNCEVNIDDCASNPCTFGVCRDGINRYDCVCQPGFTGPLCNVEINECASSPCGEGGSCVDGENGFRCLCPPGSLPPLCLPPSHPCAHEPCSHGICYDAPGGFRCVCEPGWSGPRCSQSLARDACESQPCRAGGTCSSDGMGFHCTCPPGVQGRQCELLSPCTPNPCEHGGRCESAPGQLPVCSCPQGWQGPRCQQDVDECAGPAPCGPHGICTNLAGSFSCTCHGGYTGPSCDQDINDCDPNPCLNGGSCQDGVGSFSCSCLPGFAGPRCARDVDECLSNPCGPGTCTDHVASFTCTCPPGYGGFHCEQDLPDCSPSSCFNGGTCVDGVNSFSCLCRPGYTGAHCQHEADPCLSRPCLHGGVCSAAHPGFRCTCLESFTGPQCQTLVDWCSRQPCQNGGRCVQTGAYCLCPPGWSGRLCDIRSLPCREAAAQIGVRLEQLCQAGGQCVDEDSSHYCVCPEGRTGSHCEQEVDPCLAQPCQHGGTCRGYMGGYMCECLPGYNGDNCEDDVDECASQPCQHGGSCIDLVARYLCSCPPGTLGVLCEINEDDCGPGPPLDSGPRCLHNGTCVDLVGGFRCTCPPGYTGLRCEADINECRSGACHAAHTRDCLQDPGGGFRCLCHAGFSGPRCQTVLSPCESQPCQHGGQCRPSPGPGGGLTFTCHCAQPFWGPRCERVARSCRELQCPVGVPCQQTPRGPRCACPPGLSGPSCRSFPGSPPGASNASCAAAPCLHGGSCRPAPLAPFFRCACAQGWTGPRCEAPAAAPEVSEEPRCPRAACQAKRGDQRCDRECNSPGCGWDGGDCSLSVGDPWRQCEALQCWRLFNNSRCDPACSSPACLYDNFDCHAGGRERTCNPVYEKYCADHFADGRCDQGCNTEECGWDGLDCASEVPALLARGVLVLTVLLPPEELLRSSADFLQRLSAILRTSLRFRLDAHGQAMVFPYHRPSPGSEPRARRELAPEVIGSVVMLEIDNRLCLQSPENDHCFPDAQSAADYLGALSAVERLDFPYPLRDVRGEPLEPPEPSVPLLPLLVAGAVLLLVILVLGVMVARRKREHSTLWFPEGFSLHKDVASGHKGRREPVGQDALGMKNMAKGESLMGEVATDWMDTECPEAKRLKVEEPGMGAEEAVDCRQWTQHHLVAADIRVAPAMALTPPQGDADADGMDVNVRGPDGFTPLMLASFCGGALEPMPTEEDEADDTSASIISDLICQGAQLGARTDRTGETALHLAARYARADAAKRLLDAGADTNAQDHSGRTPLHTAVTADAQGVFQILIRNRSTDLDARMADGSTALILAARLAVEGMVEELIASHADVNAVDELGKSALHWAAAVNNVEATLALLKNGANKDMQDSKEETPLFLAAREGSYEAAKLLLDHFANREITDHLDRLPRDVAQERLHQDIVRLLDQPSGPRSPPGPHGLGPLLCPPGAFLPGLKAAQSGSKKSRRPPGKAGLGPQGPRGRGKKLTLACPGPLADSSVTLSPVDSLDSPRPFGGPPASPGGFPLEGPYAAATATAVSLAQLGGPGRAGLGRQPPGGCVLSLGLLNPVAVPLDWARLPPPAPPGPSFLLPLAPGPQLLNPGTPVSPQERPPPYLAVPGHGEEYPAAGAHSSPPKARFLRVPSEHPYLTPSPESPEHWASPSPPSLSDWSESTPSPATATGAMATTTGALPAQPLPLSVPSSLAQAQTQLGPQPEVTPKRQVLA
Chain of Pro-neuregulin-1, membrane-bound isoform (Homo sapiens) (Q02297 whole entry, looked up, the tested form may be a part, canonical isoform): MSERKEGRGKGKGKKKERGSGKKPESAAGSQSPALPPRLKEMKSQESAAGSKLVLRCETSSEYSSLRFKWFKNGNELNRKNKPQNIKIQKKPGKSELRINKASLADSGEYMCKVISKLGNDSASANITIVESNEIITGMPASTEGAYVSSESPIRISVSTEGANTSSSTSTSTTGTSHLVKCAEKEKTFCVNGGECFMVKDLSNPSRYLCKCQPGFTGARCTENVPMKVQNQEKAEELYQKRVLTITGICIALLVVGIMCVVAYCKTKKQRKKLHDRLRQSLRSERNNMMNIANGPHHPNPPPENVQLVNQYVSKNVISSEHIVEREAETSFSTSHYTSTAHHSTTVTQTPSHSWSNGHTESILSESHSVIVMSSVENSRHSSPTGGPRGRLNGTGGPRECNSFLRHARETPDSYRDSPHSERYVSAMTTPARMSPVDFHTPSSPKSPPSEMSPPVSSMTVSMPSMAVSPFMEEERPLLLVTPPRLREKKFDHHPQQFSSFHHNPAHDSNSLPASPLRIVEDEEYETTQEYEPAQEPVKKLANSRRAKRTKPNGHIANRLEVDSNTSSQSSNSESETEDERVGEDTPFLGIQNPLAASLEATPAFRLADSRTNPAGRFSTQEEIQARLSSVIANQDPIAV
Chain of Torsin-1A-interacting protein 2 (Homo sapiens) (Q8NFQ8 whole entry, looked up): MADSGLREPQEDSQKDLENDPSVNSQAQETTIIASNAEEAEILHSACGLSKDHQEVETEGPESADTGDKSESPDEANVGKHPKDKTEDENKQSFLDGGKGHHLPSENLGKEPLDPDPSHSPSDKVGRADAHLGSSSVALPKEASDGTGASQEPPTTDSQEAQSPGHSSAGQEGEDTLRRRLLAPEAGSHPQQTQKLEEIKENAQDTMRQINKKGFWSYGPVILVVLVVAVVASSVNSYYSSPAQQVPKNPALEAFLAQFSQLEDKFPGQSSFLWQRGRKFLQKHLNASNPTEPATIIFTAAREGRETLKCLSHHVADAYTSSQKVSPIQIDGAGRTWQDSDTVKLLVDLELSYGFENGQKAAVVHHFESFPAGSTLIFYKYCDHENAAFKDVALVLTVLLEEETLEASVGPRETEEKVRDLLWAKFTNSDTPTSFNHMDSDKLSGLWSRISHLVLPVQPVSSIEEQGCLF

For the molecule `CC(C)C(=C=CC[C@@H](O)c1ccccc1OCCO)C[C@@H](O)c1cc(Cl)cc(Cl)c1O`, the composite z-score in [1] was -0.667; in assay [2], 1.84; in assay [3], -0.076; in [4] it was 0.961; in assay [5], 1.16; in assay [6], 1.48. In addition, the composite z-score was 1.19 in assay [7]; 0.704 in assay [9]; -0.0296 in [10]; 1.54 in [11]; 2.7 in [15]; -0.108 in assay [17]. Also, the composite z-score was 1.67 in assay [18], 1.09 in assay [19] and 0.0182 in [20]. Further, the z-score in assay [8] was -1.95 (inactive); in assay [12] it was -0.0964 (inactive); in assay [13], -1.46 (inactive); in [14] it was -0.443 (inactive); in [16], -0.101 (inactive).

Turning to `C=C(/C(=C/C[C@H](OC(=O)c1ccncc1)c1ccccc1OCCO)c1cc(C(=O)OC)ccc1OC)C(C)C`, the composite z-score in [1] is -0.0165; in [2], 0.229; in assay [3], -0.01; in assay [4] it was 0.605; in [5], 0.267; in assay [6] it was 1.1. In addition, the composite z-score in assay [7] is 1.28; in assay [9], 0.265; in assay [10], -0.249; in [11] it was 1.43; in assay [15], 2.74; in assay [17], -0.159. Also, the composite z-score is 0.691 in assay [18], 1.13 in [19] and -0.112 in assay [20]. Also, the z-score in assay [8] was -1 (inactive); in assay [12] it was 0.363 (inactive); in [13] it was 0.115 (inactive); in [14], 2.11 (inactive); in assay [16], 0.329 (inactive).

With `COCCOC(=O)N1C(=O)[C@@]2(c3cc(C#CC4=CCCCC4)ccc31)[C@H](C(=O)N1CCc3cc(OC)c(OC)cc3C1)[C@H]1C(=O)O[C@H](c3ccccc3)[C@H](c3ccccc3)N1[C@@H]2c1ccc(O)cc1`, the composite z-score was -0.0908 in assay [1]; 0.271 in assay [2]; 0.0216 in assay [3]; 1.15 in assay [4]; 1.5 in assay [5]; 1.79 in assay [6]. For the same molecule, the composite z-score was found to be 1.25 in assay [7]; 0.153 in assay [9]; 0.0515 in [10]; 1.5 in assay [11]; 2.68 in assay [15]; 1.08 in [17]. Moreover, the results for the composite z-score in assay [18], in assay [19] and in assay [20] were 0.552, 1.16 and 0.657, respectively. Besides, the z-score in [8] was -0.514 (inactive); in assay [12], 1.68 (inactive); in [13], 0.94 (inactive); in assay [14] it was 2.7 (inactive); in assay [16], 0.951 (inactive).

With `CN1C=C(C(=O)OCCS(C)(=O)=O)C(C(=O)OCCS(C)(=O)=O)=CC(CCCO)=CC1c1ccc(CN2CCCC2)cc1` (stereo not given), the composite z-score in assay [1] worked out at 0.316; in assay [2], 0.156; in assay [3], 0.0126; in [4], 1.11; in assay [5], 1.25; in assay [6], 2.02. The composite z-score in assay [7] amounted to 1.35; in assay [9], 1.65; in [10], 0.0053; in [11], 1.48; in [15], 3.06; in [17], 0.383. For the same molecule, the composite z-score in [18] came to 0.845; in assay [19] it was 0.984; in assay [20] it was 0.273. The z-score is 0.226 (inactive) in assay [8]; 0.897 (inactive) in [12]; -6.78 (inactive) in assay [13]; -0.781 (inactive) in assay [14]; 0.0324 (inactive) in assay [16].

For the molecule `Cc1ccccc1C(O)C1C=CC2C(=O)N(c3ccccc3)C(=O)C2N1Nc1ccccc1F` (stereo not given), the composite z-score in [1] is 0.397; in assay [2], 0.0771; in assay [3] it was 0.213; in [4], 0.737; in [5], 1.16; in assay [6], 2.15. Also, the composite z-score in assay [7] was 0.93; in assay [9], 1.19; in [10], -0.0994; in [11], 1.16; in assay [15], 3.41; in assay [17] it was 0.496. The figures for the composite z-score in [18], in assay [19] and in assay [20] were -0.471, 1.12 and 0.0122, respectively. Also, the z-score was -1.35 (inactive) in assay [8]; 0.0769 (inactive) in [12]; 0.592 (inactive) in assay [13]; 0.764 (inactive) in assay [14]; -0.927 (inactive) in assay [16].
